POLK inh – qHTS for Inhibitors of Polymerase Kappa; DNA polymerase kappa (Homo sapiens), Q9UBT6; purified Pol kappa, fluorescent DNA synthesis assay, 10 min; Potency, µM (series often up to 107 µM), for inactives: at the highest dose activity, negative = inhibition, usual class: inhibitors; 400,000 tested, 0.53% active; AID 588579, 2011; further: potency means the concentration at half of the fitted maximal effect; on the % scale 0 is the no-effect control and ±100 the full control effect
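Kinetic fluorescence screen: compound preincubated 15 min RT with 10 nM enzyme; 50 nM substrate (final) initiates; reads at 0/10 min.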
Pol eta inh – qHTS for Inhibitors of Polymerase Eta | 390,000 tested, 1.2% active | Potency, µM (top dose mostly 114 µM), for inactives: at the highest dose activity change, negative = inhibition, usual class: inhibitors | AID 588591, 2011 | recombinant Pol eta, fluorescent DNA replication assay | DNA polymerase eta (Homo sapiens), Q9Y253; further: potency means the concentration at half of the fitted maximal effect; on the % scale 0 is the no-effect control and ±100 the full control effect
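Pol eta (10 nM) was preincubated with compounds for 15 min at room temperature, after which fluorescent replication substrate (50 nM final) was added to start the reaction. Fluorescence was read kinetically at 0 and 10 min.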
PI5P4K alpha inh – qHTS for Inhibitors of phosphatidylinositol 5-phosphate 4-kinase (PI5P4K); Phosphatidylinositol 5-phosphate 4-kinase type-2 alpha (Homo sapiens), P48426; PI5P4Kalpha enzyme, ADP-Glo luminescence, 60 min; active compounds read low; max response, %; 330,000 tested, 1.2% active; AID 652105, 2013; active means max response of -50% or lower; inconclusive means between -30% and -50%; inactive means -30% or higher; further: value at the top dose of about 77 µM; on the % scale 0 is the no-effect control and ±100 the full control effect
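ADP-Glo luminescence end-point after a 60 min room-temperature kinase reaction. PI5P4Kalpha and substrate in HEPES pH 7.4 buffer with EGTA, 0.1% CHAPS and 5% DMSO; ATP at 5 microM final.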
WRN helicase inh – qHTS for Inhibitors of WRN Helicase | Bifunctional 3'-5' exonuclease/ATP-dependent helicase WRN (Homo sapiens), Q14191 | Potency, µM (top dose mostly 114 µM), for the others: at the highest dose activity change, negative = inhibition, most hits filed as inhibitors | AID 651768, 2012 | 360,000 tested, 0.46% active | WRN helicase unwinding, fluorescent forked duplex, kinetic; further: potency means the concentration at half of the fitted maximal effect; on the % scale 0 is the no-effect control and ±100 the full control effect; nearly all actives have a fitted effect of over 55% in size
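Kinetic fluorescence helicase assay: unwinding of a quenched forked DNA duplex (100 nM final) with 2 mM ATP final raises red fluorescence (525/598 nm). Compounds sat 15 min at room temperature with 20 nM WRN beforehand.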
Pol iota inh – qHTS for Inhibitors of Polymerase Iota. Pol iota fluorescent replication assay, 10 min. Potency, µM (titrated, usually from 115 µM), without a hit: at the highest dose activity, negative = inhibition, actives largely listed as inhibitors. 390,000 tested, 1% active. AID 588590, 2011; further: potency means the concentration at half of the fitted maximal effect
Target sequence (Q9UNA4 whole entry, looked up): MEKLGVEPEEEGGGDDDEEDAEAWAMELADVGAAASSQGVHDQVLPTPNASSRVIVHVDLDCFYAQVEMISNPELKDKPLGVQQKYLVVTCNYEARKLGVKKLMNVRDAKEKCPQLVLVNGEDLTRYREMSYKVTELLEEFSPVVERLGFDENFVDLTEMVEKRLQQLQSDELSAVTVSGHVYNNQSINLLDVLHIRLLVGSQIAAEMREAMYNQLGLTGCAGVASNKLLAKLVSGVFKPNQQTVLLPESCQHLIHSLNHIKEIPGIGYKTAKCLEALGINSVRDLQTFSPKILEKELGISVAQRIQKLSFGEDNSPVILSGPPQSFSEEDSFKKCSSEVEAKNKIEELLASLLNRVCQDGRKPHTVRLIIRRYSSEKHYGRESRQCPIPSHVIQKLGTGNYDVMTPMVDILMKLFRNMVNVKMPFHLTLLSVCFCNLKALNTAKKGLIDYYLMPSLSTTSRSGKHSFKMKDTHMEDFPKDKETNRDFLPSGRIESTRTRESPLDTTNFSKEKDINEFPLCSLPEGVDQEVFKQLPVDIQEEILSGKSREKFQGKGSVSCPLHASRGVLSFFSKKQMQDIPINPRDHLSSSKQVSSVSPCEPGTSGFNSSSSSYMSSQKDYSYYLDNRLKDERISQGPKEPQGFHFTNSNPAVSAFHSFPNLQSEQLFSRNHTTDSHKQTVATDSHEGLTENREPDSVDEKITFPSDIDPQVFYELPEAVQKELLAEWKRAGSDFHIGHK
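Fluorescent replication assay read twice, at 0 min and 10 min after adding 50 nM (final) substrate. Enzyme (10 nM) and compounds were first incubated 15 min at room temperature; enzyme-free buffer wells were negative controls.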
Pol beta inh-1 – qHTS Assay for Inhibitors of DNA Polymerase Beta; Pol beta primer extension/strand displacement, fluorescence kinetic; AID 485314, 2010; Potency, µM (titrated, usually from 114 µM), inactives show at the top dose activity change, negative = inhibition, hits mostly inhibitors; 340,000 tested, 1.3% active; further: potency means the concentration at half of the fitted maximal effect; on the % scale 0 is the no-effect control and ±100 the full control effect
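Reaction started by 50 nM substrate onto compound-treated Pol beta (10 nM, 15 min preincubation, room temperature); plates read at 0 min and 10 min. Normalized concentration-effect data fitted by four-parameter Hill equation.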
Pol beta inh-2 – Inhibitors of DNA Polymerase Beta: Hit validation; shares compounds with Pol beta inh-1; Pol beta primer extension/strand displacement, fluorescence kinetic; Potency, µM, most hits filed as inhibitors; 250 tested, 87% active; AID 540280, 2011; calls by dose curve; further: potency means the concentration at half of the fitted maximal effect
Klenow inh – Inhibitors of DNA Polymerase Beta: Hit Validation in Klenow Fragment Assay; shares compounds with Pol beta inh-1; Klenow exo- polymerase counter-screen, fluorescent DNA substrate; activity change, negative = inhibition, % at 57.1 µM; 250 tested, under 10 active; AID 540300, 2011
HIV RT counter – Inhibitors of DNA Polymerase Beta: Hit Validation in HIV-RT Assay | shares compounds with Pol beta inh-1 | HIV-1 RT polymerase activity, counter-screen | activity % (negative = inhibition, positive = activation), % at 57.1 µM | 250 tested, under 10 active | AID 540301, 2011
POLB valid – Inhibitors of DNA Polymerase Beta: Hit Validation in Radiolabeled Extension Assay; AID 540325, 2011; 110 tested, 91% active; shares compounds with Pol beta inh-1; radiolabeled primer extension gel assay, phosphorimager; inhibition, % at 10 µM;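 active means inhibition at 10 µM of 30% or more; inconclusive means no clear call, values can overlap the other calls; inactive means inhibition at 10 µM under 30%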
An asterisk follows results filed as active; ? = inconclusive; · = not tested or not shown; ! = repeats disagree; [ ] = another dose, or the depositor's remark. Only some compounds are listed: those with a hit (about 2.8% of all), similar ones and a draw of the others. Unless noted, the call rests on the fitted dose curve; in most records, active means well fitted curve in the direction sought with a large enough effect; inconclusive means small, poorly fitted or top-dose-only effect, or another doubt; inactive means no such curve, though single readings can be large; an effect the other way counts as inactive or inconclusive.

SMILES	POLK inh	Pol eta inh	PI5P4K alpha inh	WRN helicase inh	Pol iota inh	Pol beta inh-1	others
CCC(c1nnc(SCc2nc3ccccc3s2)n1Cc1ccccc1)N(C)C (stereo unspecified)	-3.4%	-12.2%	8.1	-5.1%	-5.9%	9.2%
COc1cc(C(=O)N/N=C/c2cc([N+](=O)[O-])cs2)cc(OC)c1OC	-1.0%	-13.1%	-6.7	-5.5%	-1.5%	-0.1%
Cc1ccc(C(=O)N(C)c2nnc(-c3ccncc3)s2)cc1	0.0%	-4.1%	1.8	2.1%	61.5%	33.8%
C/C=C(\C)C(=O)NCCN1C2=NC[C@@H](Cc3ccccc3)N2C[C@@H]1Cc1ccc(OC)cc1	-3.2%	-10.8%	0.3	-5.8%	8.0%	·
O=C(N/N=C/c1cn(-c2ccccc2)nc1-c1cc2ccccc2o1)c1ccncc1	-6.5%	-7.3%	?	-1.2%	7.3%	-1.3%
COc1ccc(C(=O)c2ccc(C)cc2)c(OC)c1OC	-9.5%	-7.6%	1.3	-22.0%	106.8%	·
O=C(Nc1cccc([N+](=O)[O-])c1)c1cc2ccccc2cc1O	-27.5%	?	-19.4	-22.3%	44.7µM*	17.8µM*	Pol beta inh-2=28.2*;Klenow inh=-7.8;HIV RT counter=27.0;POLB valid=97.7*
Cc1ccc(S(=O)(=O)NCC(=O)N(CC(=O)NCC2CCCO2)Cc2ccco2)cc1 (stereo unspecified)	-7.7%	-11.9%	1.5	-2.7%[57.1 µM]	20.9%	12.6µM*
CN(C)S(=O)(=O)c1cccc(-c2nn(-c3ccccc3)cc2/C=C2\SC(=S)NC2=O)c1	?	14.1µM*	-85.6*	50.1µM*	?	20µM*
CN(C)c1ccc(/C=C/c2ccnc3ccc4ccccc4c23)cc1	28.2µM*	·	·	·	?	·
COc1ccc(CCNc2ncnc3nc[nH]c23)cc1	4.8%	·	·	·	0.2%	·
COc1cc2c(cc1OC)C(COc1ccc(C(C)C)cc1)N(C(=O)c1ccc(S(=O)(=O)N3CCCC3)cc1)CC2 (stereo unspecified)	-5.1%[60.1 µM]	-19.9%	·	·	30.2%	3.9%
O=C(O)CCN1C(=O)C(=C2CCCCCC2)SC1=S	-14.6%	-11.9%	-10.0	-4.1%	?	?
COc1ccc2cc3cc(C(=O)Nc4ccc5c(c4)OCCO5)oc3nc2c1	-13.3%	11.2µM*	-3.7	-32.4%[57.1 µM]	?	12.6µM*	Pol beta inh-2=?;Klenow inh=8.5;HIV RT counter=27.4
NC(=O)c1ccsc1NC(=O)COC(=O)c1c(F)cccc1Cl	-2.6%	-10.8%	-0.9	2.7%	-16.8%	·
COc1cccc2sc(Nc3nnc(-c4ccc(F)cc4)o3)nc12	-22.3%	50.1µM*	?	-27.0%	-22.9%	12.6µM*	Pol beta inh-2=35.5*;Klenow inh=-2.8;HIV RT counter=97.0;POLB valid=85.0*
O=C1C(=Cc2ccc(Br)o2)C(=O)c2ccccc21	?	0.794µM*	-85.5*	8.91µM*	1.12µM*	1.41µM*
CC1(c2ccc3c(c2)OCO3)NC(=O)N(CC(=O)c2ccc[nH]2)C1=O (stereo unspecified)	-3.3%	-19.0%	-23.8	-0.9%	11.1%	·
COc1ccc2nc3sc(C(=O)NCCN4CCc5ccccc5C4)cc3cc2c1	-25.7%	?	-4.2	2.0%	-11.8%	20µM*
CNc1ccc(Br)cc(C(=O)/C=C/c2cc(OC)ccc2OC)c1=O	?	14.1µM*	-28.0	-8.6%[11.6 µM]	?	12.6µM*	Pol beta inh-2=28.2*;Klenow inh=5.8;HIV RT counter=-24.5;POLB valid=43.4*
COc1cc(/C=N/NC(=O)COc2ccc(-n3cnnn3)cc2)ccc1OCC(N)=O	?	-9.1%	1.7	-6.4%	?	15.8µM*
Nc1scc2c(C(=O)N/N=C/c3ccc(Cl)cc3)nn(-c3ccccc3)c(=O)c12	?	-5.4%	·	-8.3%[57.1 µM]	6.31µM*	22.9%
CC(=O)c1ccc(S(=O)(=O)N2CCN(C(C)=O)CC2)cc1	-13.8%	22.4µM*	5.6	19.4%	110.0%	-28.7%
COc1ccc(NC(=O)CN(c2cc(C)cc(C)c2)S(=O)(=O)c2c(C)n[nH]c2C)cc1	-6.0%	-18.2%	-3.7	2.4%	-25.4%	8.2%
CCN1CCCC1CNC(=O)c1cc2c(-c3cccc(OC)c3)nn(C)c2s1 (stereo unspecified)	9.1%	18.2%	0.5	59.1%	-4.7%	-9.4%
SMILES	POLK inh	Pol eta inh	PI5P4K alpha inh	WRN helicase inh	Pol iota inh	Pol beta inh-1	others
CN=c1scc(-c2ccco2)n1/N=C/c1ccc(O)c(O)c1	?	?	?	-28.0%[57.1 µM]	?	2.82µM*
COc1ccc(OC)c(NC(=O)c2ccc(-c3nc(CSc4ccccc4)c(C)o3)cc2)c1	-1.7%	-19.8%	·	·	40.5%	8.1%
Cc1ccc(C)c(/C=C/C(=O)c2ccccc(=O)c2O)c1	-6.0%	?	-21.2	-18.3%	?	?
Cc1ccc([N+](=O)[O-])cc1-c1ccc(/C=C(\C#N)c2[nH]nc(N)c2C#N)o1	?	?	-54.6*	?	56.2µM*	6.31µM*
Cc1cc(Cl)ccc1OC(C)C(=O)Nc1ccc([N+](=O)[O-])cn1 (stereo unspecified)	-18.7%	-21.0%	7.1	-19.3%[57.1 µM]	8.8%	15.2%
CCOc1ccccc1CNC(=O)C1CCN(c2nnc(C)c3c(C)n(-c4ccc(C)cc4)nc23)CC1	-8.6%	?	0.8	13.3%	-1.2%	7.08µM*!	Pol beta inh-2=?;Klenow inh=-6.1;HIV RT counter=43.1
Nc1c(C(=O)NC2CC2)sc2nc3c(c(-c4ccco4)c12)CC/C3=C/c1ccco1	0.708µM*	0.708µM*	-96.2*	50.1µM*	?	0.631µM*	Pol beta inh-2=28.2*;Klenow inh=-22.1;HIV RT counter=?;POLB valid=100.0*
COc1cc(/C=N/NC(=O)COc2ccc([N+](=O)[O-])cc2)ccc1OCC(=O)N1CCOCC1	-15.7%	-1.2%	12.4	-3.2%	-7.8%	17.8µM*
O=C(O)c1cc(N/N=C/c2ccc3c(c2)OCCO3)ccc1Cl	?	25.1µM*	?	-18.4%[57.1 µM]	?	?

Screening data: PubChem BioAssay, National Center for Advancing Translational Sciences (NCATS)
